Assay outcomes deposited in PubChem BioAssay by National Center for Advancing Translational Sciences (NCATS).
NS1 function inh: qHTS Assay for Inhibitors of Influenza NS1 Protein Function; Potency, µM (top dose mostly 46.1 µM), for the others: top-dose activity, positive = more growth; actives 0.4% (n = 270,000); calls by dose curve; also: actives are rising curves; nearly all actives have a fitted effect of over 50% in size
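Recovery from NS1-induced slow growth read by OD600 in budding yeast switched to galactose assay medium (pH 6.0, -URA) at 1:100 dilution. Compound 23 nl per well; the matching strain lacking NS1 serves as control.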
Vaccinia Venus: qHTS for Stage-Specific Inhibitors of Vaccinia Orthopoxvirus: Venus Reporter Primary qHTS. actives 0.46% (n = 330,000). Potency, µM (doses to about 36.5 µM), without a hit: at the highest dose activity change, negative = inhibition, usual class: inhibitors. AID 720580, 2013. Vaccinia virus Venus reporter expression, fluorescence; calls by dose curve; tested in A549 cells; also: % is scaled to controls: 0 for no effect and ±100 for the full control effect; nearly all actives have a fitted effect of over 30% in size
HCV inhibitor: qHTS Assay for Inhibitors of Hepatitis C Virus (HCV); actives 3.4% (n = 340,000); Potency, µM (highest dose often 41.8 µM), inactives show at the top dose activity change, negative = inhibition, usual class: inhibitors; Huh7.5.1 HCVcc-Cre infection, luciferase reporter, 44 h; AID 651820, 2012; also: % is scaled to controls: 0 for no effect and ±100 for the full control effect
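Infectious HCV cell culture screen: compound-treated cells (1,000/well, pre-plated 4 h) are infected with HCVcc-Cre at roughly 0.5 moi and grown 44 h. Infection is quantified by luciferase signal after 15 min substrate incubation at room temperature.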
Vaccinia mCherry: qHTS for Stage-Specific Inhibitors of Vaccinia Orthopoxvirus: mCherry Reporter Primary qHTS; Potency, µM (series often up to 36.5 µM), for the others: at the highest dose activity change, negative = inhibition, most hits filed as inhibitors; actives 0.63% (n = 310,000); Vaccinia virus mCherry reporter infection, fluorescence; calls by dose curve; tested in A549 cells; also: % is scaled to controls: 0 for no effect and ±100 for the full control effect; nearly all actives have a fitted effect of over 35% in size
Pf growth 96h: Primary qHTS for delayed death inhibitors of the malarial parasite plastid, 96 hour incubation | Potency, µM (titrated, usually from 28.7 µM), for the others: top-dose activity change, negative = inhibition, usual class: inhibitors | AID 504834, 2011 | P. falciparum luciferase reporter growth, 96 h | actives 6.9% (n = 320,000); also: % is scaled to controls: 0 for no effect and ±100 for the full control effect
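Two parasite generations (96 h, 37 C, 5% CO2) of compound exposure in infected erythrocytes (0.05% parasitemia, 2% hematocrit). Luciferase-reporter P. falciparum; decreased luminescence indicates inhibited growth, aimed at apicoplast-acting delayed death.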
Pf growth 48h: Primary qHTS for delayed death inhibitors of the malarial parasite plastid, 48 hour incubation; P. falciparum luciferase growth in erythrocytes, 48 h; Potency, µM (doses to about 28.7 µM), for inactives: top-dose activity change, negative = inhibition, hits mostly inhibitors; actives 5.9% (n = 310,000); also: % is scaled to controls: 0 for no effect and ±100 for the full control effect
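Luciferase-expressing parasites in RBCs, 2% Hct / 0.1% parasitemia final; RPMI 1640 + 0.5% Albumax; 37 C, 5% CO2, one generation; luminescence read-out, lower signal = inhibition.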
Starred values were filed as active, the others as inactive; i = inactive; u = inconclusive; x = no result shown; ! = a repeat was not active; [ ] = another dose, or the depositor's remark. A selection: hits, their analogues and other compounds. The true share with any hit is near 11%. Unless noted, calls follow the shape of the dose curve; as a rule, active = well fitted inhibition curve with a large enough effect; inconclusive = small, poorly fitted or top-dose-only effect, or another doubt; inactive = no such curve, though single readings can be large or run the other way. Potency is read from the fitted curve at half-maximal effect.

SMILES	NS1 function inh	Vaccinia Venus	HCV inhibitor	Vaccinia mCherry	Pf growth 96h	Pf growth 48h
COCCCNC(=O)c1ccc2c(c1)N(Cc1ccccc1F)C(=O)c1ccccc1S2=O (stereo not drawn)	x	-8.9%	x	-17.3%	x	x
CCn1c(NCc2ccc(OC)c(OC)c2)nc2ccccc21	x	-15.0%	x	-22.6%	x	x
C[C@H](CO)N1C[C@H](C)[C@@H](CN(C)C)Oc2c(NC(=O)Cc3ccccc3)cccc2C1=O	x	-12.8%	0.562µM*	-9.7%	x	x
Cc1noc(NS(=O)(=O)c2ccc(NC(=O)/C=C/c3ccc(C(C)C)cc3)cc2)c1C	22.1%	-0.1%	-5.6%	-6.9%	10.4µM*	32.9%
CC(C(=O)N(C)C1CCS(=O)(=O)C1)N1C(=O)/C(=C/c2ccc(F)cc2)SC1=S (stereo not drawn)	3.6%	x	-23.1%	x	11.7µM*	13.1µM*
Cc1oc(-c2ccccc2F)nc1CS(=O)CC(=O)NCc1ccc(F)cc1 (stereo not drawn)	18.8%	-13.0%	-4.3%	i	2.94µM*	30.1%
CC[n+]1c(/C=C/c2cc([N+](=O)[O-])ccc2O)ccc2ccccc21	3.7%	26.6%	u	-14.8%	95.0%	u
CCN(CC)CCC(=O)N1c2ccccc2CCc2ccc(NC(=O)OC(C)C)cc21	1.8%	x	u	x	u	u
COC(=O)C1=C(C)N(C2CCCCC2)C(=O)C1	1.2%	x	-11.8%	x	1.85µM*	0.6%
COc1ccc(N2CCN(C(=O)C(OC(C)=O)c3ccccc3)CC2)cc1 (stereo not drawn)	7.2%	-11.3%	13.8%	-15.8%	-2.4%	11.9%
O=C(NCc1ccccc1F)C1CCCN(S(=O)(=O)c2ccc(-n3cnnn3)cc2)C1 (stereo not drawn)	7.1%	-17.0%	3.3%	i	-6.0%	13.9%
C/C(=N\NC(=O)Cc1ccccc1Cl)c1cccnc1	-20.3%	-18.4%	2.4%	i	1.65µM*	u
NC(C(=O)O)[C@@H]1CC(Cl)=NO1 (stereo partly drawn)	x	x	x	x	u	-97.2%
CCCCOP(=O)(c1ccc(N(C)C)cc1)C(O)c1cc(OC)c(OC)c(OC)c1 (stereo not drawn)	-4.4%	-11.8%	24.4%	i	-24.6%	-20.8%
COc1ccccc1OCCCCNC(C)(C)C	12.1%	-7.3%	5.2%	-16.4%	54.6%	5.2%
Fc1ccccc1CSc1nnc(-c2cnccn2)n1Cc1ccco1	-21.5%	1.7%	8.3%	-20.6%	x	u
CCOC(=O)c1c(C)[nH]c(C(=O)OCc2csc(CC(=O)Nc3ccccc3C)n2)c1C	x	-19.2%	u	-29.8%	11.7µM*	9.28µM*
Cc1ccc(-n2c(C)cc(C=C3C(=O)N(C)C(=O)N(C)C3=O)c2C)cc1	x	-11.0%	16.3%	i	x	x
CCCn1c(C(O)c2ccc(C)cc2)nc2ccccc21 (stereo not drawn)	-16.5%	x	-6.3%	x	u	u
O=C(O)C1CCN(S(=O)(=O)c2ccc(N3CCCC3C(=O)O)c([N+](=O)[O-])c2)CC1 (stereo not drawn)	7.6%	-6.3%	9.3%	-12.1%	11.1%	4.2%
CN1CCN(c2ccc([N+](=O)[O-])cc2C(=O)N2CCCCC2)CC1	21.1%	-8.8%	-7.0%	-11.2%	11.7µM*	-0.3%
CCOc1ccc(C(=O)N/N=C(\c2ccccc2)c2ccccn2)cc1	-64.4%	u	10µM*	11.2µM*	11.7µM*	13.1µM*
Cc1onc(-c2ccccc2)c1C(=O)OCCOc1ccc([N+](=O)[O-])cc1[N+](=O)[O-]	2.5%	-27.2%	u	u	4.15µM*	x
O=C(Nc1ccc(NC(=O)c2cccc([N+](=O)[O-])c2)cc1)c1cccc([N+](=O)[O-])c1	-33.3%	x	-0.5%	x	-24.4%	u
CCCCn1c(SCc2ccc(Cl)cc2)nc2c1c(=O)[nH]c(=O)n2C	-13.7%	-8.8%	7.2%	x	2.5%	6.57µM*
SMILES	NS1 function inh	Vaccinia Venus	HCV inhibitor	Vaccinia mCherry	Pf growth 96h	Pf growth 48h
CC(C)n1c(SCc2ccc(Cl)cc2)nc2c1c(=O)[nH]c(=O)n2C	0.8%	-16.4%	-7.9%	x	11.7µM*	x
CC(C)CNC(=O)c1ccc(COc2ccc(Cl)cc2Cl)o1	-78.0%	u	12.6µM*	-10.9%[1.46 µM]	0.2%	u
CC(C)c1ccc(NC(=O)C2CCN(S(=O)(=O)c3ccc4c(c3)NC(=O)CO4)CC2)cc1	13.7%	x	u	x	7.3%	u
COc1cccc(CNC(=O)C(C)n2ccc3cc(S(=O)(=O)N4CCCCCC4)ccc32)c1 (stereo not drawn)	7.6%	-2.6%	u	-17.3%	u	7.38µM*
O=C(Cn1nc(C(F)F)cc1C1CC1)NCCC1=CCCCC1	-4.0%	-5.6%	13.3%	i	3.29µM*	-27.3%
COc1ccc(NCC(=O)N/N=C/C(C)c2ccccc2)cc1 (stereo not drawn)	x	-1.9%	0.5%	-14.4%	0.9%	0.8%
CC1=C(C(=O)N(C(C)C)C(C)C)CC(CC(=O)NCCCCc2ccccc2)C(=O)N1Cc1ccc(F)cc1 (stereo not drawn)	x	-13.9%	x	8.8%	x	x
CC(C)c1ccc(/C=N/NC(=O)c2cccc(S(=O)(=O)N3CCOCC3)c2)cc1	x	-12.5%	-4.4%	-6.0%	-13.9%	8.4%
CCSc1nc2sc3c(c2c(=O)n1-c1ccccc1C)CCN(C)C3	7.9%	-11.5%	u	-11.3%	1.47µM*	5.22µM*
O=C(c1cc2cc(Cl)ccc2[nH]1)N1CCN(c2ccccc2F)CC1	6.3%	x	11.9%	x	-12.3%	-5.4%
CN1CCN(c2ccc(Cl)cc2NC(=O)c2cc(=O)[nH]c3ccccc23)CC1	x	x	-25.1%	x	u	u
CCN1CCN(c2ccc(NC(=O)c3ccc([N+](=O)[O-])o3)cc2Cl)CC1	x	u	u	11.2µM*	u	u
Cc1ccc2nc(Nc3nc(CSc4nnc(C)s4)cc(=O)[nH]3)nc(C)c2c1	8.7%	-4.7%	u	-4.0%	3.29µM*	u
CCCN(CCC)C(=O)CSc1nc2sc3c(c2c(=O)n1-c1ccccc1)CCN(C(C)=O)C3	x	-1.7%	x	-9.2%	x	x
CCN(CC)S(=O)(=O)c1ccc(Cl)c(C(=O)Nc2cccnc2)c1	15.0%	x	u	x	u	-4.0%
CCCCOc1ccccc1C1C(C(=O)OC)=C(C)N(C)C(C)=C1C(=O)OC	-104.0%	-16.6%	-23.7%	i	23.5%	13.1µM*
COc1ccc(NC(=O)c2cc(S(=O)(=O)NCC3COc4ccccc4O3)ccc2F)cc1 (stereo not drawn)	-2.6%	-23.8%	u	-28.2%	44.0%	-16.7%
C[C@@H]1COc2cc(N3CCN(C)CC3)ccc2S(=O)(=O)N1	x	1.7%	x	49.3%	x	x
